# Measurements published in PubChem BioAssay AID504832 (National Center for Advancing Translational Sciences (NCATS), 2011).
# Among all 310,000 compounds or so, about 18,000 (5.8%) were called active. About 22% were inconclusive and are not listed. This excerpt belongs to a sample that is enriched for actives. Unmarked numbers belong to inactive results. Calls follow the shape of the dose curve; as a rule, active = well fitted inhibition curve with a large enough effect; inconclusive = small, poorly fitted or top-dose-only effect, or another doubt; inactive = no such curve, though single readings can be large or run the other way.
# Assay: Primary qHTS for delayed death inhibitors of the malarial parasite plastid, 48 hour incubation
# Conditions: P. falciparum luciferase growth in erythrocytes; series mostly up to 28.7 µM; activity change, negative = inhibition: at the top concentration
# Procedure, shortened: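 Erythrocytes infected with P. falciparum carrying an integrated firefly luciferase reporter (2% hematocrit, 0.1% parasitemia final) were exposed to compounds in RPMI 1640 with 0.5% Albumax at 37 C, 5% CO2. Growth inhibition was scored as reduced luminescence.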
# % is scaled to controls: 0 for no effect and ±100 for the full control effect; potency is read from the fitted curve at half-maximal effect.
Compound,"activity change, negative = inhibition",Potency
COc1ccc(OCCCCN2CCC(C)CC2)cc1,-11.4% [at 0.00184 µM],–
COc1cccc(CNC(=O)C2CC(=O)N(C3CCCCCCC3)C2)c1 (centres undefined),-13.4%,–
Cc1ccc(Cc2nnc(SCC(=O)Nc3ccccc3C)[nH]c2=O)cc1,10%,–
O=C(Nc1ncccc1O)c1ccc(C(=O)c2ccccc2)cc1,–,0.738 µM (active)
CCc1cc2c(=O)n(-c3ccccc3)c(SCC(=O)O)nc2s1,7.53%,–
O=C(COC(=O)c1cc(=O)[nH]c2ccccc12)NCc1cccc(Cl)c1,-24.3%,–
COc1ccc(C2(C)ON(c3ccccc3C(F)(F)F)C2=O)cc1 (centres undefined),–,6.57 µM (active)
Cc1ccc(N=C2SCCCN2C(=O)c2cccc(N3C(=O)CCC3=O)c2)cc1Cl,0.551%,–
COCCCNc1nc2c(-c3cccc(C)c3)nnn2c2ccc(Cl)cc12,-9.36%,–
Cc1ccc(C)c(-n2c(SCC(=O)O)nc3sc4c(c3c2=O)CCCC4)c1,-7.11%,–
Cc1cc(O)c(C2(O)C(=O)Nc3ccccc32)cc1C (centres undefined),-8.28%,–
O=S(=O)(NC1CC2CCC1C2)c1ccc(Cl)cc1 (centres undefined),-3.94%,–
O=C(NCCSCc1ccccc1)c1ccc(Cl)c(S(=O)(=O)N2CCOCC2)c1,–,10.4 µM (active)
O=C(NCc1cccs1)c1ccc(CS(=O)Cc2ccccc2Cl)o1 (centres undefined),14.7%,–
COc1ccc(CNCCc2c[nH]c3ccccc23)cc1OC,-15.4%,–
COc1ccc(-c2[nH]ncc2CN(C)Cc2c(C)n[nH]c2C)c(OC)c1,10.8%,–
CCOC(=O)c1cc(NC(=O)c2cccnc2)cc(C(=O)OCC)c1,–,2.94 µM (active)
COc1ccc(C[C@H](C(=O)O)N2C(=O)c3ccc(C(=O)O)cc3C2=O)cc1,11.4%,–
COc1ccc(CCNC(=O)COC(=O)Cc2cccc(F)c2)cc1,-17.1%,–
CS(=O)(=O)N1CCN(C(=O)c2cc3ccccc3oc2=O)CC1,-0.673%,–
Cc1ccc(F)cc1NC(=O)CSCc1c(C)noc1C,1.25%,–
COc1ccc(-c2c(-c3ccc(OC)cc3O)nc(C)nc2C(F)(F)F)cc1,–,7.38 µM (active)
CCCCCn1c(=O)c(C(=O)NCc2ccccc2)c(O)c2ccccc21,–,9.28 µM (active)
CC(CC(=O)Nc1cc(C(F)(F)F)ccc1Cl)c1ccccc1 (centres undefined),5.12%,–
CCOC(=O)c1cccc(NS(=O)(=O)c2c(C(=O)N3CCCCCC3)c(C)n(C)c2C)c1,-12.8%,–

Compound,"activity change, negative = inhibition",Potency
COc1ccc(-n2c(-c3ccc(OC)c(OC)c3)n[nH]c2=S)cc1,11.2%,–
CCn1c(SC(C)C(=O)Nc2ccc(N3CCOCC3)cc2)nnc1-c1ccco1 (centres undefined),7.63%,–
CCOc1ccc(-c2n[nH]c(C)c2-c2ccccn2)c(O)c1,6.15%,–
O=[N+]([O-])c1ccc(N/N=C2/CCCCC2c2ccccn2)c([N+](=O)[O-])c1 (centres undefined),2.85%,–
O=C(CN1CCCSc2ccccc21)N1CCN(S(=O)(=O)c2ccccc2)CC1,4.98%,–
CCOc1ccc(-n2c(SCC(N)=O)nnc2-c2ccco2)cc1,12.9%,–
COc1ccc(-c2nnc(SC(C)C(=O)NC3CC3)o2)cc1 (centres undefined),–,10.4 µM (active)
COc1cc(OC)cc(C(=O)NNC(=O)CCOc2ccccc2OC)c1,10.8%,–
Cc1ccccc1-c1cc(C(=O)NCC2CC2)n(CC2CC(c3cccnc3)=NO2)n1 (centres undefined),-6.01%,–
C=CCc1cccc(/C=N/NC(=O)COc2ccc(-n3cnnn3)cc2)c1O,-22%,–
CC1=CC(C)(C)Nc2ccc(OC(=O)C(Cc3ccccc3)N3C(=O)C4CCCCC4C3=O)cc21 (centres undefined),–,13.1 µM (active)
CCOc1ccc(CC(=O)NCCS(=O)(=O)N2CCN(c3ccccc3)CC2)cc1,-14.8%,–
O=C(NCc1ccc2c(c1)OCO2)C1CCCN(S(=O)(=O)c2cccs2)C1 (centres undefined),–,9.28 µM (active)
COC(=O)CN(C(=S)Nc1ccc(Cl)cc1)C1CC(=O)N(c2ccc(OC)cc2)C1=O (centres undefined),-15%,–
CCOc1ccc(S(=O)(=O)NCCC(=O)N2CCCCCCC2)cc1,9.99%,–
Cc1ccc(CNC(=O)C(=O)c2cn(CC(=O)N3CCOCC3)c3ccccc23)cc1,47.3%,–
COc1c(C)c2c(c(O)c1C/C=C(\C)CCC(=O)O)C(=O)OC2,–,2.56 µM (active)
COc1ccc(C(C(=O)NC(C)(C)C)N(C(=O)Cn2nnc3ccccc32)c2ccc(C(C)=O)cc2)cc1O (centres undefined),-29.7%,–
CC(C)(C)C(=O)NC1CC2CCCC(C1)N2C(=O)Nc1ccccc1F (centres undefined),11.9%,–
COc1ccc(C(=O)CC(=O)c2ccc(C)cc2)c(O)c1,-27%,–
CCN(CC(=O)Nc1cc(Cl)ccc1C)C(=O)CSCc1ccc(C)cc1,0.0039%,–
COc1ccccc1NC(=O)COC(=O)COc1ccccc1F,-7.22%,–
COc1ccc(S(=O)(=O)N2CCCCCC2)cc1C(=O)N(C)Cc1cccc(OC)c1OC,–,13.1 µM (active)
COc1ccccc1-n1c(C)nc2cc(C(=O)NCc3ccc4c(c3)OCO4)ccc21,14.5%,–
O=C(Nc1ccc(C2CC2(Cl)Cl)cc1)c1cccc([N+](=O)[O-])c1 (centres undefined),-0.243%,–

Compound,"activity change, negative = inhibition",Potency
COc1ccc(C(=O)OCC(=O)Nc2ccc3[nH]c(=O)[nH]c3c2)c(OC)c1OC,2.5%,–
Cc1noc(C)c1COC(=O)COc1ccc(-c2ccccc2)cc1,34.9%,–
CCOc1ccc(OCC(=O)OC(C)C(=O)NC2CCCCC2C)cc1 (centres undefined),2.72%,–
CCOc1ccc(S(=O)(=O)Nc2ccc(OC)nc2)cc1,8.27%,–
CN(Cc1cnccn1)C(=O)c1cc(COc2cccc(C(F)(F)F)c2)on1,-2.2%,–
CCCCOCCCNC(=O)c1ccccc1OCC,–,10.4 µM (active)
Cc1ccccc1Nc1nnc(SCC(=O)c2cc3ccccc3o2)s1,10.3%,–
Oc1c(Cl)cc(Cl)c(Cl)c1Cc1c(O)c(Cl)cc(Cl)c1Cl,–,11.7 µM (active)
Cc1ccc([N+](=O)[O-])cc1S(=O)(=O)N1CCCN(C)CC1,18.6%,–
Cc1sc2nc(SCCO)n(-c3ccccc3)c(=O)c2c1C,5.65%,–
O=C(N/N=C/c1cccc(OC(=O)c2ccc([N+](=O)[O-])cc2)c1)c1cccnc1,13%,–
COc1ccc(C2=NOC(Cn3nc(C(=O)NCc4ccc5c(c4)OCO5)cc3-c3ccccc3)C2)cc1 (centres undefined),–,9.28 µM (active)
Cc1ccc2nc(-c3ccc(NC(=O)c4cccnc4)cc3)oc2c1,–,9.28 µM (active)
CCOc1ccc(C(=O)CCC(=O)NC2=NCCS2)cc1,-20.4%,–
Cc1ccc(CNC(=O)c2cc(-c3ccccc3C)n(CC3CC(c4cccc([N+](=O)[O-])c4)=NO3)n2)cc1 (centres undefined),–,5.22 µM (active)
CCOc1ccc(-n2c(SCC(=O)OC)nc3sc4c(c3c2=O)CCN(C)C4)cc1,–,0.928 µM (active)
COc1ccc(C(=O)CN2C(=O)NC3(CCc4ccccc43)C2=O)c(OC)c1 (centres undefined),10.4%,–
CCNC(=O)NC(=O)C(C)OC(=O)c1cc(S(=O)(=O)N2CCCCCC2)ccc1OC (centres undefined),12%,–
Cc1cc([N+](=O)[O-])ccc1NC1CCCC1,1.67%,–
Cn1c(SCC(=O)N2CCCC2)nnc1-c1cccs1,20.1%,–
C=C(C)COc1ccc(-c2nc(N)ncc2-c2ccccc2OC)c(O)c1,-82.5%,–
CCOc1ccc2[nH]c3nc(SCC(=O)NC4CCCC4)nnc3c2c1,1.69%,–
COc1ccc(C=C(C#N)C#N)c(CSc2ccccn2)c1,-16.3%,–
NC1=NC[C@@H](Cc2ccc(O)cc2)N1CC1CCCCC1,–,6.57 µM (active)
COc1ccc(S(=O)(=O)N2CCCCC2)cc1Br,-17.1%,–

Compound,"activity change, negative = inhibition",Potency
O=C(CN1C(=O)S/C(=C\c2ccccc2Cl)C1=O)NC1C=CS(=O)(=O)C1 (centres undefined),1.18%,–
O=C(Nc1cccc(OC(=O)N2CCCCC2)c1)N1CCOCC1,–,10.4 µM (active)
O=C(O)/C=C/c1cn(-c2ccccc2)nc1-c1cccs1,43.4%,–
O=S(=O)(Nc1ccc(-n2cnnn2)cc1)c1ccc(Cl)cc1,-3.82%,–
CCC(C)(C)NC(=O)C(c1ccc(O)cc1)N(C(=O)Cn1nnc2ccccc21)c1ccc(NC(C)=O)cc1 (centres undefined),–,2.08 µM (active)
C/C(=N/OC(=O)c1ccc(Br)cc1)c1ccc(C)cc1,19.2%,–
O=C(/C=C\c1cn(-c2ccccc2)nc1-c1cccs1)N1CCOCC1,45.5%,–
Cc1onc(-c2ccccc2)c1C(=O)N1CCOCC1,12.5%,–
CCS(=O)(=O)N1CCCC(C(=O)NCc2ccc(C)cc2)C1 (centres undefined),-10.9%,–
CCC1=C(OC(=O)N(CC)CC)N2C(=O)OC(=NCC3CC3)[C@]2(C)[C@H]2C1=CC[C@H]1C(=O)N(CC(=O)OC)C(=O)[C@H]12,19.4%,–
CCOCC(=O)Nc1ncc(S(=O)(=O)c2ccc([N+](=O)[O-])cc2)s1,-20.2%,–
O=c1ccn(Cc2ccccc2Cl)cc1,15.8%,–
CC(C)N(Cc1ccccc1)C(=S)Nc1ccc(OC(F)F)cc1,14%,–
CCOC(=O)c1ccc(NC(=O)c2nc[nH]c2C(=O)N[C@@H](CCCCNC(=O)OC(C)(C)C)C(=O)OC(C)(C)C)cc1,–,6.57 µM (active)
COc1ccc(C(=O)Nc2nc(-c3ccc(OC)cc3)c(-c3ccc([N+](=O)[O-])cc3)s2)cc1,37.7%,–
C=CCn1c(=O)c(C(=O)Nc2ncccc2O)c(O)c2ccccc21,61.6%,–
O=C(Nc1cccc(NC(=O)c2cccc(F)c2)c1)c1ccccc1,0% [at 0.00184 µM],–
O=C(Oc1ccc(F)cc1)N1CCOCC1,1.01%,–
CCOc1ccc(S(=O)(=O)Nc2ccc(C(=O)NCCCN3CCCC3=O)cc2)cc1,9.13%,–
COc1ccccc1NC(=O)C1CCN(C(=O)c2ccc(C(C)(C)C)cc2)CC1,-1.27%,–
Oc1ccc2ccccc2c1C=Nc1ccccc1,24.6%,–
OC(c1nc2ccc(F)cc2[nH]1)C(O)c1nc2ccc(F)cc2[nH]1 (centres undefined),11.2%,–
COCCN1C=C2C(=O)C(C)(OC(=O)C3CCCC3)C(=O)C=C2C=C1c1ccsc1 (centres undefined),33.1%,–
CSc1ccc(S(=O)(=O)NCC(=O)OCC(=O)NC2(C#N)CCCCC2)cc1[N+](=O)[O-],36.9%,–
